Measured values reported in PubChem BioAssay (NCATS).
Inconclusive results are not listed. Calls of active or inactive are those of the source. The call rests on the fitted dose curve; in most records, active means well fitted curve in the direction sought with a large enough effect; inconclusive means small, poorly fitted or top-dose-only effect, or another doubt; inactive means no such curve, though single readings can be large; an effect the other way counts as inactive or inconclusive.

Assays:
[1] = biological target: Rap guanine nucleotide exchange factor 3 (Homo sapiens) (UniProt O95398); assay: Confirmatory qHTS for antagonist of cAMP-regulated guanine nucleotide exchange factor 3 (EPAC1) (AID 1645880); further: nearly all actives have a fitted effect of over 55% in size; further: potency means the concentration at half of the fitted maximal effect
Sequence of Rap guanine nucleotide exchange factor 3 (Homo sapiens) (O95398 whole entry, looked up): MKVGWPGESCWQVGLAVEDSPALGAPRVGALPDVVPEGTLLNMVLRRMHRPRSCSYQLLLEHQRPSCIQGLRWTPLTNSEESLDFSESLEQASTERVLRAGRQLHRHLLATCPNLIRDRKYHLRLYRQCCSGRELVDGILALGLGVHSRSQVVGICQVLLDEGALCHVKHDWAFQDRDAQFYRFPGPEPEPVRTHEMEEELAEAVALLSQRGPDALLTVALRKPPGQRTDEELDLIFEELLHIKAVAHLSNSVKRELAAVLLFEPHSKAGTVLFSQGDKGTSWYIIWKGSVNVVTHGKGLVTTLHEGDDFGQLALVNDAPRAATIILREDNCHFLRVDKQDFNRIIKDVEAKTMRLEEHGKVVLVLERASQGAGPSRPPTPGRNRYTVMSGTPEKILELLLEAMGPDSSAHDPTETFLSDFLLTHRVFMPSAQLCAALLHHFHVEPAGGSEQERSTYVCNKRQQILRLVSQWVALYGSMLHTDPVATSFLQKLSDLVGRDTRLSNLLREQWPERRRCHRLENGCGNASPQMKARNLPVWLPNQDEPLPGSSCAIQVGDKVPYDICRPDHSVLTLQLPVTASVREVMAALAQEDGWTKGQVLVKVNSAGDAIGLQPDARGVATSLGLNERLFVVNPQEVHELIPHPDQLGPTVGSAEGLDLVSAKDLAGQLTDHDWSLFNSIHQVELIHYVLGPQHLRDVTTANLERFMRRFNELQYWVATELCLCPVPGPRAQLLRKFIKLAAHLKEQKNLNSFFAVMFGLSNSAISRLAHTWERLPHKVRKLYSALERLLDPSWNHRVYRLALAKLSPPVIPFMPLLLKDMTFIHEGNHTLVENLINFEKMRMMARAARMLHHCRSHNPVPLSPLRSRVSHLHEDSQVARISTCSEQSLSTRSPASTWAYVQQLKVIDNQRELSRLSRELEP
Summary of the method: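 Nucleotide exchange uses 100 nM EPAC1, 250 nM RAP1B-BODIPY-GDP and 50 uM GDP, with compounds in a concentration-titration series. After 5 min at room temperature, fluorescence (480 nm ex/540 nm em) is read every 5 min for 30 min. Data are normalized to control ATA and DMSO.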

[2] = biological target: Rap guanine nucleotide exchange factor 3 (Homo sapiens) (UniProt O95398); assay: Confirmatory qHTS for agonist of cAMP-regulated guanine nucleotide exchange factor 3 (EPAC1) (AID 1645881); further: nearly all actives have a fitted effect of over 75% in size; further: potency means the concentration at half of the fitted maximal effect;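 on activation: EPAC1 catalysed release of BODIPY-GDP from Rap1B seen as fluorescence loss; 100% = effect of cAMP agonist control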
[3] = biological target: Rap guanine nucleotide exchange factor 4 (Homo sapiens) (UniProt Q8WZA2); assay: Confirmatory qHTS for agonist of cAMP-regulated guanine nucleotide exchange factor 4 (EPAC2) (AID 1645884);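 further: nucleotide exchange releases bodipy-GDP from Rap1 and this lowers its fluorescence; nearly all actives have a fitted effect of over 65% in size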; further: potency means the concentration at half of the fitted maximal effect; on activation: on the % scale 0 is the no-effect control and ±100 the full control effect
Sequence of Rap guanine nucleotide exchange factor 4 (Homo sapiens) (Q8WZA2 whole entry, looked up): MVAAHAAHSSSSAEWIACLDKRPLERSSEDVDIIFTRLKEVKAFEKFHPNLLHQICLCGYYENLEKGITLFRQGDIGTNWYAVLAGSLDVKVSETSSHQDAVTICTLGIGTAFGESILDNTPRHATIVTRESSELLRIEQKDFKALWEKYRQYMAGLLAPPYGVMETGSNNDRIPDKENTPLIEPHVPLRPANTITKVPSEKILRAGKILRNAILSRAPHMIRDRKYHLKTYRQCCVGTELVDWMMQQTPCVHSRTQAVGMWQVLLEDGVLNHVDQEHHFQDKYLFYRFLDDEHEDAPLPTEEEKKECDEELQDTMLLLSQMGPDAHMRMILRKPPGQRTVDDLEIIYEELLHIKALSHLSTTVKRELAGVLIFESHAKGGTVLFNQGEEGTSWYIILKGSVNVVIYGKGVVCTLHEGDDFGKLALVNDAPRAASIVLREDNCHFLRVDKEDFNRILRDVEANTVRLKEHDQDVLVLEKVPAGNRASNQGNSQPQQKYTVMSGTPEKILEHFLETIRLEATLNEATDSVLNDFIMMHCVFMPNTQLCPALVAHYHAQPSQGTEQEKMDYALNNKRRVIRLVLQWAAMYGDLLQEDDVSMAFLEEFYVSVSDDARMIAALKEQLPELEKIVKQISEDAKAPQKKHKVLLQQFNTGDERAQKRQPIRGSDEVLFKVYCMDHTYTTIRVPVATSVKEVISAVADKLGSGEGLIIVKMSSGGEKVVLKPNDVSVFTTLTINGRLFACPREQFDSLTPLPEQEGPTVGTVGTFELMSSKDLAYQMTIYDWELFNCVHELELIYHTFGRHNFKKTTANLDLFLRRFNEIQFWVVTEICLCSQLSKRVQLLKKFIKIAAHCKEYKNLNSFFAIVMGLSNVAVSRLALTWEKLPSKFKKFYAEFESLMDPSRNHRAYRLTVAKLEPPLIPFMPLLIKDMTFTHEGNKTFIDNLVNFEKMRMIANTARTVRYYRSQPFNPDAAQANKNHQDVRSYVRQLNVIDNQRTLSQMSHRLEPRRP

[4] = biological target: Rap guanine nucleotide exchange factor 4 (Homo sapiens) (UniProt Q8WZA2); assay: Confirmatory qHTS for antagonist of cAMP-regulated guanine nucleotide exchange factor 4 (EPAC2) (AID 1645885); further: nearly all actives have a fitted effect of over 25% in size; further: potency means the concentration at half of the fitted maximal effect; on activity change, negative = inhibition: on the % scale 0 is the no-effect control and ±100 the full control effect
[5] = biological target: Rap guanine nucleotide exchange factor 3 (Homo sapiens) (UniProt O95398); assay: Counterscreen qHTS for antagonist of cAMP-regulated guanine nucleotide exchange factor 3 (EPAC1) (AID 1645888);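 further: fluorescence loss as bound BODIPY-GDP is released from Rap1B; % of control where 0% means no effect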
Summary of the method: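 Rap1B-BODIPY-GDP 250 nM + GDP 50 uM; cpds 7-pt, final 9.74 nM–152 uM (activator mode) or from 7.32 nM upwards (inhibitor mode); RT; FI 480/540 nm at 5 and 30 min, then ± cAMP, reread.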

CC(=Cc1ccccc1)C=C1SC(=S)N(CCCC(=O)Nc2ccc(C(=O)O)c(O)c2)C1=O
active: Potency [1] 37.9 µM
inactive: Potency [2] | Potency [3] | Potency [4] | Potency [5]

Cc1ccc(C(=O)NCCCNC(=O)c2ccco2)cn1
inactive: Potency [1] | Potency [2] | Potency [3] | Potency [4] | Potency [5]

CCC(=Cc1ccccc1OC)c1ccncc1
inactive: Potency [1] | Potency [2] | Potency [3] | Potency [4] | Potency [5]

COc1ccccc1C(=O)NC(=O)Cn1nc(C)c([N+](=O)[O-])c1C
inactive: Potency [1] | Potency [2] | activation [3] 4.27% [at 17.1 µM, percent relative to cAMP agonist control] | Potency [4] | activity change, negative = inhibition [5] 11.7% [at 30.8 µM]

Cc1cc(=O)n(Cc2cccc(Cl)c2)c2c1c(C)nn2C
inactive: Potency [1] | Potency [2] | Potency [3] | Potency [4] | Potency [5]

COC1=NC(=C(c2ccccc2)c2ccccc2)OC1=O
active: Potency [1] 19 µM | Potency [4] 47.8 µM
inactive: Potency [2] | Potency [3] | Potency [5]

COc1ccccc1-c1ccc(Nc2cccc(C(F)(F)F)c2)nn1
inactive: Potency [1] | Potency [2] | Potency [3] | Potency [4] | Potency [5]

Cc1ccccc1CNC(=O)CCC(=O)N1CCSc2ccccc21
inactive: Potency [1] | Potency [2] | Potency [3] | Potency [4] | Potency [5]

O=C1Nc2ccccc2Nc2ncccc21
inactive: Potency [1] | Potency [2] | activation [3] -4.86% [at 17.1 µM, percent relative to cAMP agonist control] | Potency [4] | activity change, negative = inhibition [5] 0.957% [at 30.8 µM]

Oc1ccc(NCc2ccccc2OCc2ccc(Cl)cc2)cc1
inactive: Potency [2] | Potency [3] | Potency [4] | Potency [5]
active: Potency [1] 75.7 µM

COc1ccc(S(=O)(=O)N2CCC[C@H]2C(=O)N2CCC[C@H]2C(=O)N[C@@H](C)c2ccccc2)cc1C
inactive: Potency [1] | Potency [2] | activation [3] 1.42% [at 17.1 µM, percent relative to cAMP agonist control] | Potency [4] | activity change, negative = inhibition [5] 6.49% [at 30.8 µM]

CCOc1ccc(C(=O)NCC(=O)NCC(c2ccco2)N2CCCCC2)cc1OCC (stereo not given)
inactive: Potency [1] | Potency [2] | activation [3] -0.0767% [at 17.1 µM, percent relative to cAMP agonist control] | Potency [4] | activity change, negative = inhibition [5] -4.11% [at 30.8 µM]

COc1ccc(Br)cc1CN(C)C(=O)c1ccccc1OCc1c(C)noc1C
inactive: Potency [1] | Potency [2] | Potency [3] | Potency [4] | Potency [5]

CN(Cc1ccccc1)c1ncnc2onc(-c3ccc(F)cc3)c12
inactive: Potency [1] | Potency [2] | Potency [3] | Potency [4] | Potency [5]

CCN(CC(=O)Nc1c(F)cccc1F)C(=O)CCc1nc2sc3c(c2c(=O)[nH]1)CCCC3
active: Potency [1] 75.7 µM
inactive: Potency [2] | Potency [3] | Potency [4] | Potency [5]

CCOc1ccc2nc(NC(=O)CSc3nc(-c4ccccc4)c(C#N)c(=O)[nH]3)sc2c1
inactive: Potency [2] | activation [3] 2.22% [at 17.1 µM, percent relative to cAMP agonist control] | Potency [4] | activity change, negative = inhibition [5] -3.89% [at 30.8 µM]
active: Potency [1] 56.2 µM

COc1cccc2sc(N3CCN(c4nc5ccccc5s4)CC3)nc12
inactive: Potency [1] | Potency [2] | activation [3] 2.2% [at 17.1 µM, percent relative to cAMP agonist control] | Potency [4] | activity change, negative = inhibition [5] -13.4% [at 30.8 µM]

COC(=O)c1cc2sc(C)cc2n1Cc1ccccc1
inactive: Potency [1] | Potency [2] | Potency [3] | Potency [4] | Potency [5]

Cc1cccnc1NC(=O)c1ccc(S(=O)(=O)N2CC(C)OC(C)C2)cc1 (stereo not given)
inactive: Potency [1] | Potency [2] | Potency [3] | Potency [4] | Potency [5]

COC(=O)c1ccc2nc(-c3ccccc3)c(Cc3ccc(C)cc3)n2c1
inactive: Potency [1] | Potency [2] | Potency [3] | Potency [4] | Potency [5]

COc1cc(/C=C2\SC(=S)N(NS(=O)(=O)c3ccc(C)cc3)C2=O)ccc1O
inactive: Potency [2] | activation [3] 2.55% [at 17.1 µM, percent relative to cAMP agonist control] | Potency [4] | activity change, negative = inhibition [5] -2.35% [at 30.8 µM]
active: Potency [1] 22.4 µM

COc1cc(/C=C2\SC(=S)N(NS(=O)(=O)c3ccccc3)C2=O)cc(OC)c1OC
active: Potency [1] 15.1 µM
inactive: Potency [2] | Potency [3] | Potency [4] | Potency [5]

COc1ccc(-n2ccn(Cc3ccccc3Cl)c(=O)c2=O)cc1OC
inactive: Potency [1] | Potency [2] | Potency [3] | Potency [4] | Potency [5]

Cc1ccc(C)c(-c2ccc(=O)n(Cc3cccc(Br)c3)n2)c1
active: Potency [4] 19 µM
inactive: Potency [1] | Potency [2] | Potency [3] | Potency [5]

Cc1[nH]n(-c2ccccc2)c(=O)c1C(c1cccc([N+](=O)[O-])c1O)c1c(C)[nH]n(-c2ccccc2)c1=O
inactive: Potency [2] | activation [3] 0.393% [at 17.1 µM, percent relative to cAMP agonist control] | Potency [4] | activity change, negative = inhibition [5] 23.8% [at 30.8 µM]
active: Potency [1] 44.7 µM

COc1ccc(C(C#N)N2N=C(C)CC2c2ccccc2)cc1 (stereo not given)
inactive: Potency [1] | Potency [2] | Potency [3] | Potency [5]
active: Potency [4] 47.8 µM

Cc1c(Cl)cccc1NC(=O)CN(CCc1ccccc1)S(=O)(=O)c1ccccc1
inactive: Potency [1] | Potency [2] | Potency [3] | Potency [4] | Potency [5]

COc1ccc(C)cc1NC(=O)CSc1nc(=O)n(Cc2ccco2)c2c1CCC2
inactive: Potency [2] | Potency [3] | Potency [4] | Potency [5]
active: Potency [1] 84.9 µM

CC1CCc2[nH]c3ccc(C(=O)N(C)CC(=O)Nc4ccccc4Br)cc3c2C1 (stereo not given)
inactive: Potency [1] | Potency [2] | Potency [3] | Potency [4] | Potency [5]

N#C/C(=C/c1ccc(N2CCOCC2)o1)C(=O)Nc1ccccc1
inactive: Potency [1] | Potency [5]
active: Potency [2] 112 µM | Potency [3] 100 µM | Potency [4] 75.7 µM

CC(=O)NC(c1ccccc1)c1cc(Cl)c2cccnc2c1O (stereo not given)
inactive: Potency [1] | Potency [2] | Potency [3] | Potency [4] | Potency [5]

CCc1noc(C)c1C(=O)N1CCCSC1=Nc1ccccc1C(C)C
inactive: Potency [1] | Potency [2] | Potency [3] | Potency [4] | Potency [5]

CC(=O)NCCn1c(C)cc2ccccc21
inactive: Potency [1] | Potency [2] | activation [3] 5.87% [at 17.1 µM, percent relative to cAMP agonist control] | Potency [4] | activity change, negative = inhibition [5] -13.2% [at 30.8 µM]

CCOC(=O)N1CCN(c2ccc(S(=O)(=O)N(Cc3ccccc3)Cc3ccccc3)cn2)CC1
inactive: Potency [1] | Potency [2] | Potency [3] | Potency [4] | Potency [5]

N#CC1(NC(=O)COC(=O)c2nc(Cl)c(Cl)c(N)c2Cl)CCCCC1
inactive: Potency [1] | Potency [2] | Potency [3] | Potency [4] | Potency [5]

COc1cc(S(=O)(=O)Nc2ccccc2C)ccc1Cl
inactive: Potency [1] | Potency [2] | Potency [3] | Potency [4] | Potency [5]

Cc1c(C(=O)NCc2ccc(F)cc2)sc(=O)n1Cc1ccccc1F
inactive: Potency [1] | Potency [2] | Potency [3] | Potency [5]
active: Potency [4] 67.5 µM

CC(C)(CNC(=O)Cc1ccc(NS(=O)(=O)c2cccc(C(F)(F)F)c2)cc1)N1CCOCC1
inactive: Potency [1] | Potency [2] | activation [3] 1.17% [at 17.1 µM, percent relative to cAMP agonist control] | Potency [4] | activity change, negative = inhibition [5] 10.3% [at 30.8 µM]

CC1(C(=O)NS(=O)(=O)c2ccc(Cl)s2)CCN1C(=O)C1(c2ccc(Cl)cc2)CC1 (stereo not given)
active: Potency [1] 14.1 µM
inactive: Potency [2] | activation [3] 0% [at 17.1 µM, percent relative to cAMP agonist control] | Potency [4] | activity change, negative = inhibition [5] -17.9% [at 30.8 µM]

Cc1ccc(NC(=O)COC(=O)Cn2c(C)csc2=O)c([N+](=O)[O-])c1
inactive: Potency [1] | Potency [2] | Potency [3] | Potency [4] | Potency [5]

CC(C)Cc1csc(NC(=O)c2ccc(Cl)cc2)c1C(=O)O
inactive: Potency [1] | Potency [2] | activation [3] 0% [at 17.1 µM, percent relative to cAMP agonist control] | Potency [4] | activity change, negative = inhibition [5] -11.2% [at 30.8 µM]

O=C(CN1CCOCC1)Nc1ccccc1Sc1ccc(Cl)cc1
inactive: Potency [1] | Potency [2] | Potency [3] | Potency [4] | Potency [5]

Cc1ccc(C2C(C#N)=C3N=C(N)c4ccccc4N3C3=C2C(=O)CCC3)cc1 (stereo not given)
inactive: Potency [1] | Potency [2] | activation [3] 5.16% [at 17.1 µM, percent relative to cAMP agonist control] | Potency [4] | activity change, negative = inhibition [5] -7.3% [at 30.8 µM]

CSc1nnc(-c2ccccc2)c(-c2ccccc2)n1
inactive: Potency [1] | Potency [2] | Potency [3] | Potency [5]
active: Potency [4] 19 µM

CC(=O)/C(=C/N(C)C)Sc1ccc(C)cc1
inactive: Potency [1] | Potency [2] | Potency [3] | Potency [4] | Potency [5]

COC(=O)c1cc2oc(C)cc2n1Cc1ccccc1Cl
inactive: Potency [1] | Potency [2] | Potency [3] | Potency [4] | Potency [5]

Cn1cc(CNCc2cn(C)nc2-c2ccc(C3CCCCC3)cc2)cn1
inactive: Potency [1] | Potency [2] | Potency [3] | Potency [4] | Potency [5]

Cc1ccc(C)c(COC(=O)c2cc(S(=O)(=O)N3CCCCC3)ccc2N2CCOCC2)c1
inactive: Potency [1] | Potency [2] | Potency [3] | Potency [4] | Potency [5]

Cc1cscc1-c1ccc(C(=O)Nc2c(C)cccc2C)o1
inactive: Potency [1] | Potency [2] | activation [3] 7.37% [at 17.1 µM, percent relative to cAMP agonist control] | Potency [4] | activity change, negative = inhibition [5] -5.01% [at 30.8 µM]
